CF NFkB inh: inhibitors of PAF-induced NF-kB signaling, primary screen, cell-based, GFP fluorescence, uHTS | KKLEB NF-kB-GFP reporter, GFP fluorescence overnight | inhibition, % at 5 µM | actives 0.86% (n = 360,000) | AID 588850, 2011;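 active = at least 50% inhibition at 5 µM, scaled per plate between neutral and stimulator controls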;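 note: PAF is a Pseudomonas aeruginosa culture filtrate used as stimulus; plate controls were PAF-stimulated DMSO wells for no effect and unstimulated DMSO wells for full effect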
KKLEB tox: cytotoxicity in KKLEB CF airway cells, primary screen, cytotoxicity control for CF NF-kB inhibitor project, cell-based, uHTS, fluorescence assay plates. KKLEB CF airway cells viability, ATPlite luminescence, overnight; stronger effect = lower value; cells stimulated with P. aeruginosa culture filtrate. activity change (cytotoxicity), % at 5 µM. AID 602141, 2011. actives 0.36% (n = 360,000);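 active = corrected activity change at or below -50% at 5 µM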
TROY NFkB inh: inhibitors of TROY-driven NF-kB signaling, primary screen, Q293 LMP1-TROYcd cells, NF-kB luciferase, uHTS | actives 0.98% (n = 360,000) | Q293 LMP1-TROYcd NF-kB luciferase reporter, 4 h | inhibition, % at 10 µM | AID 1347056, 2019;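 active = compounds whose plate-normalised and pattern-corrected inhibition of the luciferase reporter signal at the single screening dose is 50% or more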
TWEAK Fn14 block: inhibitors of TWEAK-Fn14 signaling, primary screen, luciferase reporter cells, uHTS; actives 2% (n = 360,000); AID 1159606, 2016; inhibition, % at 10 µM; TWEAK-stimulated Fn14 reporter cells, luciferase luminescence, 8 h; in the data active = inhibition above about 50%
HIF-2a block: HIF-2a reporter inhibitors, primary screen, luminescence, 786-0 RCC cells; 786-0 RCC cells HIF-2a reporter, luciferase luminescence, overnight; inhibition, % at 18.8 µM; actives 0.72% (n = 360,000);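 active = inhibition of the luminescence signal of 40% or more relative to plate controls, in a single-dose primary screen at 18.75 µM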
Peg3 promoter: Peg3 promoter-driven luciferase inhibitors, primary screen, cell-based, HeLa, luciferase luminescence | HeLa PEG-Prom luciferase reporter, overnight | inhibition, % at 20 µM | actives 1.7% (n = 360,000) | AID 588405, 2011;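 active = inhibition of at least 50% at 20 µM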
* = called active by the depositor; / = no result given. Sampled rows, rich in hits. Any-hit rate of the full collection: about 4%.

SMILES	CF NFkB inh	KKLEB tox	TROY NFkB inh	TWEAK Fn14 block	HIF-2a block	Peg3 promoter
O=C1C(Cl)=C(N2CCCCC2)C(=O)C(Cl)=C1c1cnc(N2CCCCC2)s1	3	-4	34	51*	45*	58*
CC(=O)c1cccc(N=c2scc(-c3ccc(S(=O)(=O)N4CCOCC4)cc3)n2CCO)c1	9	-10	19	54*	20	11
O=C1C=C(Nc2cccnc2)c2ccccc2C1=O	54*	10	17	2	17	25
Cc1ccc2nc(-c3cccc(SC4CCCCC4)c3)c(NCc3ccccc3)n2c1	39	-9	-18	17	-45	67*
O=C(O)CC/C(=C\c1ccc(N2CCCC2)c([N+](=O)[O-])c1)c1nc2ccccc2s1	-2	-1	25	4	3	5
CCn1c(CSCc2ccc(F)cc2)nnc1SCC(=O)N1CCN(c2ccccc2)CC1	-2	-5	21	1	16	8
Cn1c(N)c(C(=O)COC(=O)[C@@H]2CCCN2S(=O)(=O)c2ccc(Cl)cc2)c(=O)n(C)c1=O	17	-4	4	-2	10	11
Cc1c(CN(C)C)c2c(n1C)C(=O)c1ccc(Br)cc1-2	6	-3	-8	-29	12	6
Fc1ccc(Nc2nc(NCc3ccco3)c3ccccc3n2)cc1	45	-50	46	62*	-164	-27
CCCSc1cc(N2CCN(C)CC2)nc(-c2ccc(OC)cc2)n1	-2	-9	18	-18	10	55*
Cc1ccc(C(=O)CSc2nc3ccccc3c(=O)[nH]2)cc1	-8	7	-26	19	-62	-14
CCC(C)[C@H](NC(=O)NCc1ccccc1)C(=O)O (some centres not stated)	-19	18	-1	-7	4	13
COc1cccc(OCc2ccc(C(=O)NCC3CCCO3)cc2)c1 (configuration not stated)	5	7	52*	63*	-8	-20
CC1(C)Cc2c(c(N3CCOCC3)nc3snc(Br)c23)CO1	31	-24	1	5	29	92*
COc1cc(Cl)c(NS(=O)(=O)c2ccc(-c3ccc(=O)[nH]n3)o2)c(OC)c1	13	-13	1	-3	4	8
O=C(c1ccc(Cl)cc1)C(CN1CCCC1)c1ccccc1 (configuration not stated)	69*	-60*	-15	58*	37	76*
Cc1ccccc1OCC(O)Cn1c(NCc2ccco2)nc2c1c(=O)n(C)c(=O)n2C (configuration not stated)	9	13	-4	-3	-2	44
C=C(CN(C)C)C(=O)c1cc(C)ccc1C	30	0	-8	42	90*	100*
C[C@H](CO)N1C[C@H](C)[C@@H](CN(C)C(=O)CC2CC2)Oc2cc(Br)ccc2S1(=O)=O	-3	4	-11	-6	5	-2
O=C(CCC(=O)OCC(F)(F)C(F)F)Nc1ccc(F)cc1F	-8	-12	-9	-1	20	12
CC(C)(C)c1ccc(Nc2n[nH]c3ccccc23)cc1	20	-38	53*	53*	-149	-262
CN(C)CCCN(C(=O)c1ccc(S(=O)(=O)N2CCc3ccccc3C2)cc1)c1nc2c(F)cc(F)cc2s1	10	-6	6	-27	13	-34
COc1cc(NC(=O)Cc2cccs2)ccc1-n1cnnn1	11	2	/	91*	11	2
CC(C)(Oc1ccc(Cl)cc1)C(=O)OCC(=O)N1CCN(c2ccccc2)CC1	2	0	5	11	11	-3
Cc1ccc(C(=O)Nc2ccc3ccccc3c2)cc1	-26	-44	54*	87*	-121	3
SMILES	CF NFkB inh	KKLEB tox	TROY NFkB inh	TWEAK Fn14 block	HIF-2a block	Peg3 promoter
Cc1ccc(NC(=O)c2cnc(N3CCN(c4ccccn4)CC3)c3ccccc23)c(Br)c1	-13	-17	68*	93*	19	90*
CC(=O)Nc1ccc(C(=O)CCl)cc1	1	-12	13	11	-12	34
CCOc1ccc(/C=C2\SC(=S)N(CCC(=O)N(CCO)c3ccccc3)C2=O)cc1	6	-1	-6	22	57*	-6
O=C(NC1CCCCCC1)c1c2c(nc3ccccc13)CCN(Cc1ccccc1)C2	10	-14	5	26	4	10
CC(=O)c1ccc(N=Nc2ccc(N)cc2)cc1	-23	0	11	69*	-51	-72
c1ccc(CNc2c(-c3cccc(SC4CCCCC4)c3)nc3ccccn23)cc1	17	-17	-12	16	-180	86*
COc1ccc(C2C(C(=O)Nc3cccnc3)=C(C)Nc3nc(-c4cccs4)nn32)cc1OC (configuration not stated)	0	0	-2	12	12	0
CN(C)CCN(C(=O)/C=C/c1cccs1)c1nc2c(F)cc(F)cc2s1	32	-31	4	36	7	106*
CCOc1ccc2c(c1)C(C)=CC(C)(C)N2S(=O)(=O)c1ccc(C)cc1	61*	-22	14	35	39	20
COc1ccc2cc(C(=O)Nc3ccccc3)sc(=O)c2c1OC	-5	1	-23	-31	-130	-94
O=C(CCCN1C(=O)/C(=C/c2cccs2)SC1=S)NNC(=O)c1ccncc1	-3	-3	-25	5	12	-4
COc1ccccc1Cn1c(=O)c2ccccc2n2c(SCc3csc(C)n3)nnc12	-13	5	-10	-8	19	15
CN1CCN(S(=O)(=O)c2ccc(Nc3cccc(Cl)c3)c([N+](=O)[O-])c2)CC1	18	21	-20	-15	4	12
CN(C)C(=O)CSc1cnc2ccccc2n1	-4	-7	10	17	11	5
CCC(Oc1ccccc1)C(=O)Nc1nnc(C)s1 (configuration not stated)	-3	4	0	3	3	12
CCOC(=O)c1c(C)[nH]c(C)c1C(=O)COC(=O)c1sccc1C	8	-6	-17	-17	-10	11
Cc1cccc(C)c1NC(=O)CN(C)C(=O)CCC(=O)N1CCOCC1	10	23	7	1	15	-13
O=C(Cn1cc(C(F)(F)F)cc(Cl)c1=O)Nc1ccc(N2CCOCC2)cc1	-5	11	-9	26	20	11

Screening data (PubChem)
